Source: PubChem
SKKanGAS inh – blocks kanamycin growth of S. pyogenes SKKanGAS strain | 300,000 tested, 1.3% active | inhibition, % at 7.5 µM | BacTiter-Glo, 6 h | AID 1662;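 active means mean replicate score, as percent of positive control median, at least 50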;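 further: strain carries kanamycin resistance gene driven by streptokinase promoter and grows in 40 µg/ml kanamycin; loss of luminescence reflects streptokinase promoter inhibition or plain growth inhibition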
TIM10 inh – TIM10 yeast growth inhibition; AID 463195; inhibition, % at 10 µM; S. cerevisiae TIM10 strain growth, BacTiter-Glo luminescence, 24 h; 330,000 tested, 1.4% active;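 active means inhibition of 40% or more at the single tested concentration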;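 further: wild-type TIM10 isogenic control strain grown at permissive 25 °C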
NALP1 inh – NALP1 inhibition; inhibition, % at 10 µM; 280,000 tested, 0.61% active; AID 2071; S. cerevisiae NALP1/ASC/caspase-1 growth, X-gal OD620, 72 h; in the data active means inhibition mostly above about 24%, no sharp cut-off; inactive means mostly below about 32%
tim10-1 inh – tim10-1 yeast growth inhibition | inhibition, % at 20 µM | AID 463190 | S. cerevisiae tim10-1 ts strain growth, BacTiter-Glo, 24 h | 330,000 tested, 2.2% active;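 active means inhibition of at least 40%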;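 further: mutant grown at 25 °C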
tim23-1 inh – inhibits growth of tim23-1 mutant yeast. inhibition, % at 20 µM. 330,000 tested, 1.3% active. S. cerevisiae tim23-1 growth, BacTiter-Glo luminescence, 24 h;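 active means growth inhibition of the mutant yeast at or above 50%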;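 further: temperature-sensitive mutant grown at 25 °C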
PfHsp90 yeast 2 – growth inhibition of yeast expressing Plasmodium Hsp90; S. cerevisiae expressing PfHsp90, BacTiter-Glo ATP, 48 h; yeast lacking PDR1 and PDR3 efflux regulators; inhibition, % at 9.4 µM; 310,000 tested, 0.32% active;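 active means every replicate shows inhibition above about 80%, whatever the replicate mean, limit read from the data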
tim10-1 conf – tim10-1 yeast growth inhibition, confirmed. shares compounds with tim10-1 inh. S. cerevisiae tim10-1 ts strain growth, BacTiter-Glo, 24 h. inhibition, % at 20 µM. 7,400 tested, 56% active. AID 463213;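 active means inhibition of yeast growth at or above a set limit in either of two repeat tests at 20 µM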;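 further: tim10-1 mutant grown at permissive 25 °C to find synthetic lethal compounds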
TIM10 conf – confirmation of TIM10 yeast growth inhibitors | AID 463215 | inhibition, % at 10 µM | shares compounds with TIM10 inh | 4,600 tested, 63% active | S. cerevisiae tim10 strain growth, BacTiter-Glo luminescence, 24 h;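 active means inhibition of yeast growth at or above a set limit in either of two replicates at 10 µM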; further: this counterscreen used the strain with wild-type TIM10
tim23-1 confirm – tim23-1 yeast growth inhibition, confirmed. S. cerevisiae tim23-1 growth, BacTiter-Glo luminescence, 24 h. inhibition, % at 20 µM. shares compounds with tim23-1 inh. 4,400 tested, 83% active;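 active means inhibition above about 39% in either of two replicate wells at 20 µM, limit read from the data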;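 further: temperature-sensitive tim23-1 mutant grown at 25 °C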
A number is an active result; - = inactive; . = no result shown. Shown are actives, neighbours in structure and some others; about 4.8% of the full set was active somewhere.

SMILES	SKKanGAS inh	TIM10 inh	NALP1 inh	tim10-1 inh	tim23-1 inh	PfHsp90 yeast 2	tim10-1 conf	TIM10 conf	tim23-1 confirm
Oc1ccc(-c2nc3ccccc3nc2-c2ccccc2)cc1	-	-	-	-	-	-	.	.	.
CC(=O)Cc1nsc(NC(=O)c2ccc(-c3ccc(Cl)cc3Cl)o2)n1	-	-	-	46	57	-	35	.	53
CNC(C)C#Cc1ccc2c(=O)c3cc(C)c(C)cc3oc2c1 (stereo unspecified)	-	-	.	41.5	51.3	-	37.6	.	58.8
CCC(C)n1c(/C=C/c2ccccc2)nc2ccccc21 (stereo unspecified)	-	43.7	-	45.4	53.1	-	35.4	-	50.2
COC(=O)c1c(NC(=O)c2cccc(S(=O)(=O)N3CCN(C)CC3)c2)sc(C)c1C	-	-	.	57.1	55.1	.	42.5	.	47.0
COc1ccc(C(=O)O/N=C(\N)c2ccc(OC)c(OC)c2)cc1	-	49.3	-	72.8	53.5	-	78.0	40.4	64.5
CC(=O)N(C)/C=C1\Sc2ccccc2C1=O	-	-	-	-	-	-	.	.	.
O=C(NC(CC1CCCCC1)C(=O)O)c1ccccc1 (stereo unspecified)	.	-	.	-	-	-	.	.	.
C[C@@H]1CC=C[C@H]2[C@H]1C(=O)N(Cc1ccccc1)[C@H]2c1ccc2ccccc2c1Br	57	65	.	69	64	-	73	56	71
Cc1cc(Cl)ccc1OCC(=O)NNC(=O)c1cnccn1	-	-	-	-	-	-	.	.	.
Cc1ccc(/C(N)=N/OC(=O)c2ccc(F)cc2)cc1	-	67	-	59	68	-	55	69	65
N/C(=N\OC(=O)COc1ccc(Br)cc1)c1cccc([N+](=O)[O-])c1	-	-	.	-	-	-	.	.	.
NC(=S)N=Nc1c(O)n(Cc2ccc(F)cc2)c2ccccc12	-	-	-	-	-	-	.	.	.
O=C(CC1C(=O)N(c2ccccc2)C(=S)N1c1ccccc1)c1ccccc1 (stereo unspecified)	-	49	-	47	52	-	42	40	53
COCCNC(=O)/C(C#N)=C/c1c(F)cccc1Cl	-	66	-	63	82	-	56	63	77
O/N=C/c1cc(Br)ccc1OCc1cccc(F)c1	-	-	-	-	-	-	.	.	.
Cc1cc(C(=O)Nc2ccc(Nc3ccccc3)cc2)ccc1[N+](=O)[O-]	-	-	-	-	-	-	.	.	.
CCc1nc2sc3ccccc3c(=O)c2c(=O)n1Cc1ccco1	-	-	-	69	53	-	61	.	62
COC(=O)C1=C(C(=O)OC)N2C=CC=CC2(C)C(C(=O)OC)=C1C(=O)OC (stereo unspecified)	-	.	-	.	.	-	.	.	.
Cc1cccc(C(=O)NC(C)C(=O)NC(c2nc3ccccc3[nH]2)C(C)C)c1 (stereo unspecified)	.	-	.	-	-	-	.	.	.
O=c1cc(C(Cl)(Cl)Cl)oc2c1ccc1ccccc12	-	-	-	44	52	-	-	.	49
Cc1ccc(S(=O)(=O)c2ccc([N+](=O)[O-])cn2)cc1	-	73	35	73	75	95	68	70	75
COc1ccccc1NC(=O)c1cc(S(=O)(=O)N2CCCCCC2)ccc1F	-	-	-	-	-	-	.	.	.
c1ccc(-c2nc3ccccc3c3nc4ccccc4n23)cc1	-	-	-	-	-	-	.	.	.
Cc1noc(NS(=O)(=O)c2ccc(NC(=O)C(C)C)cc2)c1C	-	-	-	-	-	-	.	.	.
SMILES	SKKanGAS inh	TIM10 inh	NALP1 inh	tim10-1 inh	tim23-1 inh	PfHsp90 yeast 2	tim10-1 conf	TIM10 conf	tim23-1 confirm
CCC(=O)N(CCC(Cc1ccccc1)c1ccco1)Cc1ccco1 (stereo unspecified)	-	-	-	-	-	-	.	.	.
O=C(NC(=S)NNC(=O)c1cnccn1)c1ccc(Cl)cc1	-	-	.	-	-	-	.	.	.
CN(C)S(=O)(=O)c1ccc(NC(=O)CN2CCOCC2)cc1	-	-	.	-	-	-	.	.	.
Cc1ccc(C)c(N2CCN(C(=O)c3ccc4nsnc4c3)CC2)c1	-	-	-	57	61	-	-	.	47
Cc1ccccc1OCc1n[nH]c(=S)n1-c1cccc(Cl)c1	-	-	-	-	-	-	.	.	.
Cc1onc(-c2ccccc2)c1-c1nc2cc(Cl)ccc2c(=O)o1	-	-	-	43	68	-	-	.	53
O/N=C/c1cc(Br)ccc1OCc1ccc(F)cc1	-	-	.	41	59	-	34	.	31
COc1ccc(N=c2ssnc2Cl)cc1	-	-	-	52.7	60.9	-	34.7	.	80.3
COc1cc(S(=O)(=O)Nc2ccc(C)cc2)ccc1N=Cc1c(C)[nH]n(-c2ccccc2)c1=O	-	-	-	-	-	-	.	.	.
N#C/C(=C\c1cccc(Oc2ccccc2)c1)C(=O)N1CCOCC1	-	82	-	81	80	100	80	78	76
N/C(Cc1ccc([N+](=O)[O-])cc1)=N\OC(=O)c1ccc(Br)o1	-	64.3	-	84.9	60.3	-	81.2	-	44.0
O=[N+]([O-])c1nn(-c2ccc3c(c2)OCCO3)n(O)c1=NC1CCCCCC1	-	55.3	-	52.8	56.4	-	56.3	45.4	48.5
Cc1cccc(COc2ccc(/C=N/NC(=O)c3nnn(-c4nonc4N)c3CN3CCCCC3)cc2)c1	-	42	-	-	-	-	.	-	.
CCc1ccc(Nc2ccc3nonc3c2[N+](=O)[O-])cc1	-	-	.	-	-	-	.	.	.
Cc1ccc(C2OC(=O)c3ccccc32)cc1 (stereo unspecified)	-	-	-	-	-	-	.	.	.
Cc1cc(O)c(NC(=O)c2cc([N+](=O)[O-])ccc2Cl)cc1C	-	-	-	-	-	-	.	.	.
Cn1ncc(Cl)c1C(=O)N1CCN(c2ccccc2)CC1	-	-	-	-	-	-	.	.	.
CCCC(=O)OCC(=O)Nc1ccc([N+](=O)[O-])cc1C#N	-	-	-	-	-	-	.	.	.
COc1cccc(C(=O)Nc2ccc(Oc3cccc(C(F)(F)F)c3)nc2)c1	-	-	-	-	-	-	.	.	.
O=C(Oc1coc(CSc2ncccn2)cc1=O)c1ccccc1[N+](=O)[O-]	-	59	-	-	62	-	.	52	49
Cc1sc(N)nc1-c1ccccc1	-	-	-	-	-	-	.	.	.
Oc1ccccc1-c1cc(-c2ccccc2Cl)[nH]n1	.	64	-	73	76	.	53	58	-
